From PubChem BioAssay (NCATS)
Records with an inconclusive call do not appear. Values without a mark were called inactive. Calls follow the shape of the dose curve; as a rule, active = well fitted activation curve with a large enough effect; inconclusive = small, poorly fitted or top-dose-only effect; inactive = no such curve, though single readings can be large or run the other way.

What follows are compounds tested against Rap guanine nucleotide exchange factor 4 (Homo sapiens) (UniProt Q8WZA2) (assay: Confirmatory qHTS for agonist of cAMP-regulated guanine nucleotide exchange factor 4 (EPAC2) (AID 1645884;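 also: nucleotide exchange releases bodipy-GDP from Rap1 and this lowers its fluorescence; nearly all actives have a fitted effect of over 65% in size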)). Conditions: EPAC2 GEF activity, Rap1B-BODIPY-GDP fluorescence; series mostly up to 154 µM; activation: at the top concentration.
Chain of Rap guanine nucleotide exchange factor 4 (Homo sapiens) (Q8WZA2 whole entry, looked up): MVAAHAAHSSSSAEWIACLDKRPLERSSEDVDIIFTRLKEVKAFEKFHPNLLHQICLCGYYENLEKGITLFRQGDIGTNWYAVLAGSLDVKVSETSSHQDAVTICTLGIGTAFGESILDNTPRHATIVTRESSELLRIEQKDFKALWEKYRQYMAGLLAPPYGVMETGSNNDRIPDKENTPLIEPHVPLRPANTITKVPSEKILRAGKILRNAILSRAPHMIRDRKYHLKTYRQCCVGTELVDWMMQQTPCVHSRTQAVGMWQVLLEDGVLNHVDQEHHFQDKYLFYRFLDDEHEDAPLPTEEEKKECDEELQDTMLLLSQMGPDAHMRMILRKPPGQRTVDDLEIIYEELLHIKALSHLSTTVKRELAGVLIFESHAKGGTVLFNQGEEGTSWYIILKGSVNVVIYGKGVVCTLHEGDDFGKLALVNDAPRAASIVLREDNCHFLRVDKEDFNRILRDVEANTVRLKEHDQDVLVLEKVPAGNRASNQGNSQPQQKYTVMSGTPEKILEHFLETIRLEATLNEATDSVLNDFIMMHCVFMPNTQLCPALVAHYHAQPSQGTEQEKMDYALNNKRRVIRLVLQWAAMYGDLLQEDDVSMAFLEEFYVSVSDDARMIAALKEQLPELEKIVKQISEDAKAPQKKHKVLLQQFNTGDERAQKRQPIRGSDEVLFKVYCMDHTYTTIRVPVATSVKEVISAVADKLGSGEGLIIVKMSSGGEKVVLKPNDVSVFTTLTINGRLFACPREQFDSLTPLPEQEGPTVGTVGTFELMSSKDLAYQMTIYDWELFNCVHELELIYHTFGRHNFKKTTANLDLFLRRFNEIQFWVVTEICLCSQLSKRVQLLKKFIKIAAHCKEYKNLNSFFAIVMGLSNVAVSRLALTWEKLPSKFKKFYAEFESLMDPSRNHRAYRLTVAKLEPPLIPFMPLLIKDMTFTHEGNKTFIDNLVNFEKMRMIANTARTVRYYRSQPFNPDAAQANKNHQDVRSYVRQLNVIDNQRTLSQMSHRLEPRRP
% is scaled to controls: 0 for no effect and ±100 for the full control effect.

| Compound | activation |
| --- | --- |
| Cc1ccc(C2CC(c3cccs3)=NN2C(=O)c2ccco2)o1 (centres undefined) | 1.82% [at 17.1 µM, percent relative to cAMP agonist control] |
| CCc1cc(=O)oc2cc(C)cc(OCC(=O)N[C@@H](CSCc3ccccc3)C(=O)O)c12 | -4.74% |
| C=C1SC(Nc2c(C)cccc2C)=NC12CCCCC2 | 0.936% |
| CCCN(CCC)Cc1cc(=O)oc2cc(OC)ccc12 | -17.1% |
| COc1ccc(-c2nc(CCNS(=O)(=O)c3ccc4c(c3)OCCO4)cs2)cc1 | -16.5% |
| CCOc1ccc(NC(=NCc2ccc3c(c2)OCO3)SC2CC(=O)N(c3ccc(C(=O)O)cc3)C2=O)cc1 (centres undefined) | -22.3% |
| CCCc1[nH]c2ccc(C#N)cc2c1CCC | -1.11% |
| O=C(COc1ccc(Cl)cc1Cl)c1ccc[nH]1 | -1.61% [at 17.1 µM, percent relative to cAMP agonist control] |
| Fc1ccc2cnc(-c3ccccc3)c(-c3ccc(C(F)(F)F)cc3)c2c1 | -13.6% |
| COc1ccccc1/C=C/C=c1\sc2nc(=O)c(Cc3ccccc3)nn2c1=O | -5.91% |
| CCc1nc2c(OCc3ccc(C(=O)OC)cc3)cccn2c1N(C)C(=O)c1ccc(OC)cc1 | -6.93% [at 17.1 µM, percent relative to cAMP agonist control] |
| Cc1ccc(C2CC(c3cccs3)=NN2C(=O)CSc2nc(=O)n3cc(C)ccc3n2)cc1 (centres undefined) | 0% |
| O=C(O)c1[nH]c2ccccc2c1C(c1cccc(O)c1)c1c(C(=O)O)[nH]c2ccccc12 | 12.6% |
| CCOc1cnc(-c2c(-c3ccccc3Cl)noc2C)o1 | -19.3% |
